Experimental findings from PubChem BioAssay (Tox21) are described below.

Molecules are shown by their SMILES. Where “and” joins values, the source holds several entries; their conditions need not be identical. Equal values may be shown once. Records with an inconclusive call do not appear. Where a call stands in place of a potency, no number is given. Calls of active or inactive are those of the source. Calls follow the shape of the dose curve; as a rule, active = well fitted cell-killing curve with a large enough effect in the repeat runs; inconclusive = weak or mixed curves, or effect the other way; inactive = flat fitted curve, though single readings scatter.
Potency is read from the fitted curve at half-maximal effect.

This experiment in a line: qHTS assay to identify small molecule antagonists of the androgen receptor (AR) signaling pathway using the MDA cell line - cell viability counter screen (AID 743041; also: nearly all actives have a fitted effect of over 45% in size). The note with it: MDA-kb2 viability, CellTiter-Fluor, 16 h, cells co-treated with R1881 androgen agonist; series mostly up to 70.3 µM. The text has this: National Center for Advancing Translational Sciences [NCATS]
NIH Chemical Genomics Center [NCGC]
U.S. Environmental Protection Agency [EPA]
National Institutes of Environmental Health Sciences [NIEHS]
National Toxicology Program [NTP]
U.S. Food and Drug Administration [FDA]
Androgen receptor (AR), a nuclear hormone receptor, plays a critical role in AR-dependent prostate cancer and other androgen related diseases. Endocrine disrupting chemicals (EDCs) and their interactions with steroid hormone receptors like AR may cause disruption of normal endocrine function as well as interfere with metabolic homeostasis, reproduction, developmental and behavioral functions. To identify the compounds that inhibit AR signaling, MDA-kb2 AR-luc cell line (from ATCC, deposited by Wilson et al.) was used to screen the Tox21 10K compound library. MDA-kb2 AR-luc cell line is human breast carcinoma cell line that was stably transfected with a luciferase reporter gene under control of the MMTV promoter containing response elements for both androgen receptor (AR) and glucocorticoid receptor (GR). The cytotoxicity of the Tox21 compound library against the MDA-kb2 AR-luc cell line was tested in parallel by measuring the cell viability using CellTiter-Fluor assay (Promega, Madison, WI) in the same wells.
Tox21 Assay Protocol Summary:
MDA-kb2 AR-luc cells were dispensed at 3,000 cells/4 uL/well of culture medium into white wall/solid-bottom 1536-well plates using a Multidrop Combi (ThermoFisher Scientific, Waltham, MA) dispenser. After the assay plates were incubated at a 37C and 0% CO2 for 5 hr, 23 nL of compounds dissolved in DMSO, positive controls or DMSO only was transferred to the assay plate by a Pintool station (Kalypsys, San Diego, CA), followed by addition of 1 uL of agonist (R1881) in culture medium using a Bioraptr Flying Reagent Dispenser (FRD) workstation (Beckman Coulter, Indianapolis, IN, USA). The plates were incubated at a 37C and 0% CO2 for 16 h. After 15.5 h incubation, 1uL of CellTiter-Fluor reagent (Promega) was added using a Bioraptr FRD to each plate for measuring cytotoxicity. The fluorescence intensity was quantified on a ViewLux plate reader (PerkinElmer, Shelton, CT) following 30 min incubation at 37C and 0% CO2.
A general note: In qHTS, concentration-response curves come from the screen itself.
For the compound `CCCCCCCC/C=C\CCCCCCCC(=O)O`, the Potency result was “inactive”.

As for `C=C[C@H]1CN2CC[C@H]1C[C@H]2[C@H](O)c1ccnc2ccc(OC)cc12`, the Potency entry is “inactive”.

With `Cc1ccc2c(c1)C(=O)OC2=O`, the Potency result is “inactive”.

On to `CN1CCOCC1`, for which the Potency entry was “inactive”.

Consider `C=C[C@@]1(C)CC(=O)[C@]2(O)[C@@]3(C)[C@@H](O)CCC(C)(C)[C@@H]3[C@H](O)[C@H](OC(C)=O)[C@@]2(C)O1`, for which the Potency is 26.6 µM (active) and 38.6 µM (active).

For `CC/C(=C(/CC)c1ccc(O)cc1)c1ccc(O)cc1`, the Potency result was “inactive”.

Take `CN(Cc1cnc2nc(N)nc(N)c2n1)c1ccc(C(=O)N[C@@H](CCC(=O)O)C(=O)O)cc1`: the Potency result was “inactive”.

On to `CC[C@]12CCCN3CCc4c(n(c5ccccc45)[C@@](O)(C(=O)OC)C1)[C@@H]32`, for which the Potency entry is “inactive”.

With `Cc1ccc(N)c([N+](=O)[O-])c1`, the Potency entry was “inactive”.

Take `CC(C)(C)c1cccc(C(C)(C)C)c1O`: the Potency result was “inactive”.

On to `CC1=CC(C)(C)Nc2ccccc21`, for which the Potency result was “inactive”.

Regarding `CC(C)=CCO`, the Potency result is “inactive”.

Regarding `O=C(O)c1cc(=O)[nH]c(=O)[nH]1`, the Potency result was “inactive”.

Take `CCC/C=C/C=O`: the Potency entry was “inactive”.

Regarding `O=C(O)COCCN1CCN(C(c2ccccc2)c2ccc(Cl)cc2)CC1` (stereo not given), the Potency entry is “inactive”.

Consider `C=C[Si](OCCOC)(OCCOC)OCCOC`, for which the Potency entry was “inactive”.

Take `CC(=O)Nc1ccc2c(c1)Cc1cc(NC(C)=O)ccc1-2`: the Potency result is “inactive”.

Turning to `c1ccc2c(c1)ccc1ncccc12`, the Potency result is “inactive”.

In the case of `CC1(C)C(C=C(Cl)Cl)C1C(=O)OCc1cccc(Oc2ccccc2)c1` (stereo not given), the Potency result is “inactive”.

For `O=S1(=O)CCCO1`, the Potency result is “inactive”.

In the case of `CC(=O)O[C@]1(C(C)=O)CC[C@H]2[C@@H]3C=C(C)C4=CC(=O)CC[C@]4(C)[C@H]3CC[C@@]21C`, the Potency entry was “inactive”.

Consider `CCCCCCCCCCCCO`, for which the Potency entry was “inactive”.

`CC1(C)NC(=O)N(c2ccc([N+](=O)[O-])c(C(F)(F)F)c2)C1=O`: the Potency is 61.1 µM (active).

Regarding `[Na+]`, the Potency result was “inactive”.

In the case of `Brc1nc2ccccc2s1`, the Potency result was “inactive”.

As to `c1ccc2ncccc2c1`, the Potency result was “inactive”.

With `O=Cc1ccccc1C=O`, the Potency is 24.3 µM (active).

For the compound `c1ccc2cc3ccccc3cc2c1`, the Potency entry was “inactive”.

Turning to `C=C1C[C@H]2[C@@H]3C=C(C)C4=CC(=O)CC[C@]4(C)[C@H]3CC[C@]2(C)[C@@]1(OC(C)=O)C(C)=O`, the Potency result is “inactive”.

Consider `CC(=O)[C@H]1CC[C@H]2[C@@H]3CC=C4C[C@@H](O)CC[C@]4(C)[C@H]3CC[C@]12C`, for which the Potency entry was “inactive”.

Consider `CC(C)[C@@H]1CC[C@@H](C)CC1=O`, for which the Potency result was “inactive”.

Turning to `Nc1ccc2c(c1)C(=O)c1ccccc1C2=O`, the Potency entry was “inactive”.

As for `C=CCCCCCCCCCC`, the Potency result was “inactive”.

For `C=C[C@H]1CN2CC[C@H]1C[C@@H]2[C@@H](O)c1ccnc2ccc(OC)cc12`, the Potency result was “inactive”.

Take `COc1cc([C@H]2Oc3cc([C@H]4Oc5cc(O)cc(O)c5C(=O)[C@@H]4O)ccc3O[C@@H]2CO)ccc1O`: the Potency entry was “inactive”.

With `CC1(C)O[C@@H]2C[C@H]3[C@@H]4C[C@H](F)C5=CC(=O)C=C[C@]5(C)[C@@]4(F)[C@@H](O)C[C@]3(C)[C@]2(C(=O)CO)O1`, the Potency result is “inactive”.

For the compound `CCOC(=O)C(C)Oc1ccc(Oc2cnc3cc(Cl)ccc3n2)cc1` (stereo not given), the Potency entry is “inactive”.

As for `COc1ccc2nc(N)sc2c1`, the Potency entry is “inactive”.

Turning to `NCCOCCO`, the Potency entry is “inactive”.

With `CN(C)C`, the Potency entry was “inactive”.
